This passage reports growth results from PubChem BioAssay (NCI).

SMILES strings stand for the structures. Compounds without any hit were thinned out: in the full panel of roughly 83,000, 20% have a hit.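 Step 1: grow cells in 96-well plates. Step 2: add test compound at a single concentration. Step 3: incubate 48 h. Step 4: record percent growth.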 Unmarked numbers belong to inactive results. How the source made its calls: active means growth percent below 10; inactive means the rest.

The assay concerns HL-60(TB) leukemia. The assay can be described thus: NCI-60 one-dose screen, 48 h (100 = growth as untreated, 0 = no growth, -100 = all killed). Particulars: 10 µM unless noted.
On to `CC(=O)Oc1ccc(C(c2ccc(OC(C)=O)cc2)c2ccccn2)cc1`, for which the growth is 102%.
Turning to `O=S(=O)(Nc1ncccn1)c1ccc(NC2Nc3nc4ccccc4nc3S2)cc1` (stereo not drawn), the growth was 101%.
On to `O=C(/C=C/c1ccccc1)c1cccc(OCCCOc2cccc(C(=O)/C=C/c3ccccc3)c2)c1`, for which the growth is 82.3%.
